KCNK3 block – human KCNK3 channel inhibition, primary screen; CHO-KCNK3 thallium flux, FluxOR fluorescence; hits give low values; B-score at 10 µM; 340,000 compounds, 0.84% hits; O14649;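 active = B-score under library mean minus 4 SD, starting fluorescence ratio at most library mean plus 5 SD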;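 also: more negative B-score means stronger inhibition of thallium flux through KCNK3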
ANO1 activ – activators or potentiators of mouse TMEM16A chloride channel | HEK293 TMEM16A/YFP-H148Q/I152L, iodide quench fluorescence; hits give low values | B-score at 10 µM | AID 623877 | 340,000 compounds, 0.3% hits;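 active = fluorescence-ratio B-score plate-corrected deviation score at least 3 library SD below zero, with starting fluorescence score within 5 deviations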;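 also: channel opened by trigger with iodide after compound preincubation; score built on the fluorescence ratio of max minus min over baseline; more negative score means more quench and so TMEM16A activation or potentiation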
TMEM16A inh – mouse TMEM16A channel inhibition, primary screen. 310,000 compounds, 1.2% hits. AID 588511. HEK293 TMEM16A/YFP iodide influx fluorescence, ionomycin. Q8BHY3. normalized B-score (activity score, 25-100; higher = stronger inhibition) at 10 µM;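 active = ratio plate-corrected score three or more library SD toward inhibition, starting fluorescence score within five deviations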;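 also: score derived from kinetic fluorescence span divided by baseline fluorescence per well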
Kir21 inh – Kir2.1 (mouse) channel inhibition; HEK293-Kir2.1, FluxOR thallium flux fluorescence; hits give low values; B-score at 10 µM; 310,000 compounds, 0.85% hits; AID 1672;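 active = fluorescence ratio B-score at or below minus 3 SD of library scores, with starting-brightness B-score within 2 SD, cut at about -4.2 in these data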;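 also: channel flux triggered by added potassium and thallium sulfate stimulus; B-score of peak minus minimum fluorescence over baseline after thallium stimulus; more negative B-score means stronger Kir2.1 block with less thallium influx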
KCNK9 inh – blocks the human KCNK9 two-pore domain potassium channel; Q9NPC2; HEK293 KCNK9, FluxOR thallium flux fluorescence; hits give low values; B-score at 10 µM; 310,000 compounds, 1.2% hits; AID 488922;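 active = ratio B-score over 3 SD below the library mean, with starting fluorescence within 5 SD of its mean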;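 also: negative B-score means less thallium flux so channel inhibition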
Target sequence (Q9NPC2 whole entry, looked up, the tested form may be a part): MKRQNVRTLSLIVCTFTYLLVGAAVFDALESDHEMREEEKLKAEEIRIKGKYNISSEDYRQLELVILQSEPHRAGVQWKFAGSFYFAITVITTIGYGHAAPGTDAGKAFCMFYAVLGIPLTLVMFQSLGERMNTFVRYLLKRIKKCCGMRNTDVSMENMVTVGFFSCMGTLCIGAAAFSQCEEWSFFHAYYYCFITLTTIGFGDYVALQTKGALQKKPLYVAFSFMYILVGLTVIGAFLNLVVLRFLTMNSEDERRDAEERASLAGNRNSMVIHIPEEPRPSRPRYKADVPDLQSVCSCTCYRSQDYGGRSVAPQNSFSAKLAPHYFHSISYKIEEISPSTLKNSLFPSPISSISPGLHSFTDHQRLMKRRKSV
Numbers without * were called inactive; i = inactive; · = no result given. Shown are actives, neighbours in structure and some others; about 3.5% of the full set was active somewhere.

SMILES | KCNK3 block | ANO1 activ | TMEM16A inh | Kir21 inh | KCNK9 inh
CCC1Oc2ccc(C)cc2N(CC(=O)N(Cc2cccnc2)Cc2cccc(F)c2)C1=O (configuration not stated) | i | i | 100* | 0.32 | i
COc1ccccc1NC(=S)NCCc1c[nH]c2ccccc12 | i | i | i | -6.26* | i
COc1ccc(NS(=O)(=O)c2ccc(C(=O)N3CCN(Cc4ccccc4)CC3)cc2)cc1 | i | i | 25* | -1.9 | i
O=C(Cc1ccccc1)NCC(=O)OC(c1ccccc1)c1ccccc1 | i | i | i | -5.44* | i
CCOC(=O)c1sc(NC(=O)c2ccc(S(=O)(=O)N(C)C)cc2)nc1C | i | -13.9* | i | 0.01 | i
COc1cccc(COc2cc3ccccc3nc2C)c1 | i | i | 25* | -0.13 | i
N#Cc1ccc(C(=O)CSc2n[nH]c(=O)n2-c2cccnc2)cc1 | i | i | i | -0.08 | i
CN1CCc2c(sc(NC(=O)c3cc(Cl)sc3Cl)c2C(N)=O)C1 | · | · | i | -0.68 | i
NC1=NC(=O)C2(COC(c3cccnc3)OC2)S1 (configuration not stated) | i | i | i | -0.12 | i
COc1ccc(C(=O)N=c2sc3c(C)ccc(OC)c3n2C)cc1 | i | i | i | -0.42 | -7.02*
Cc1cc(Cn2nc(C(=O)NCc3cccc(C(F)(F)F)c3)cc2-c2ccccc2)on1 | -9.68* | i | i | · | ·
CC[C@H](C)/C=C(C)/C=C/C(=O)Cc1cc(O)c(C)c(O)c1C=O | -10.2* | -12.8* | i | -1.34 | i
Cc1ncc(CN2CCC(C(=O)Nc3cccc(-c4cscn4)c3)CC2)cn1 | i | i | i | 0.36 | i
O=C(COC(=O)c1ccc(=O)[nH]c1)Nc1cccc(S(=O)(=O)N2CCOCC2)c1 | i | i | i | 0.61 | i
CCCSc1nsc(NC(=O)CC)n1 | i | i | i | -2.05 | i
Cc1ccc(NC(=S)NCCc2c[nH]c3ccccc23)c(C)c1 | i | i | i | -7.3* | i
CCN(c1ccccc1)c1cc(C)nc2nc(C)nn12 | i | i | i | -0.69 | i
O=C(Nc1ccc(CN2CCCCC2)cc1)Nc1ccc(Br)cc1Cl | i | i | i | 0 | i
CN(C)c1ccc(/C=C/c2ccc3c4ccccc4ccc3[n+]2-c2ccccc2)cc1 | -15.5* | i | · | · | ·
O=C(CSc1nc2cc(Cl)ccc2s1)NC1CCCc2ccccc21 (configuration not stated) | i | i | i | -1.08 | -7.82*
N#CCCn1cc(C(=O)Nc2ccccc2Br)c(-c2cccs2)n1 | i | i | i | -0.49 | -7.34*
O=S(=O)(Nc1ccc(-c2ccc3nncn3n2)cc1)c1cccc(F)c1 | i | i | i | 0.37 | i
CSCCC(NS(=O)(=O)c1c(Cl)cccc1Cl)C(=O)O (configuration not stated) | i | i | i | 0.79 | i
CCOC(=O)c1sc(NC(=O)Cc2ccc(C)cc2)nc1C | i | i | i | -4.35* | i
Cc1ccc(S(=O)(=O)N2CCSC2c2ccco2)cc1 (configuration not stated) | i | i | i | -4.31* | i
SMILES | KCNK3 block | ANO1 activ | TMEM16A inh | Kir21 inh | KCNK9 inh
Cc1ccc(S(=O)(=O)Nc2ccc3c(c2)ncn3C(C)(C)C)cc1 | i | i | i | 0 | i
CSc1nc(NCc2ccco2)c2c3c(sc2n1)CN(C)CC3 | · | · | i | -0.42 | i
OC(CNC1CCCCC1)COCCOc1ccc(Br)cc1 (configuration not stated) | i | i | i | -4.27* | i
Cc1ccc(Cl)cc1N1CCN(C(=O)CSc2nnc3n2C(C)(C)Cc2ccccc2-3)CC1 | -9* | i | 100* | 0.79 | i
CCn1cc(CCC(=O)NC(C)c2ccccc2)c2ccccc21 (configuration not stated) | i | i | i | -6.11* | i
CSC1=C(C#N)C2(CCCC2)C(C#N)=C(N)N1 | · | · | i | -2.22 | i
O=C(Nc1ccc(F)cc1)NC1CCN(Cc2ccccc2)CC1 | i | i | i | -5.15* | i
CN(c1cccc(NC(=O)c2ccc(N(C)S(=O)(=O)c3ccccc3)cc2)c1)S(C)(=O)=O | i | i | 100* | 0.6 | i
CCC(C)(C)NC(=O)CN(CC1CCCO1)C(=O)CCC(=O)Nc1nccs1 (configuration not stated) | i | i | i | 0.28 | i
CCc1ccc(CNC(=O)c2ccc3nc(C4CCCCC4)oc3c2)nc1 | i | i | i | 0.97 | i
CC(Oc1cccc(Cl)c1)C(=O)Nc1ccccc1N1CCCCC1 (configuration not stated) | i | i | i | 3.32 | -7.81*
CC1CCN(C(=O)CNC(=O)c2cccc(OC(F)F)c2)CC1 | i | i | i | 0.65 | i
CN(C)CCc1cc2c(c3c1ccc1ccccc13)OCO2 | i | i | i | -10.8* | i
COc1ccc(C(=O)NNC(=S)NC(=O)C(C)(C)C)cc1 | i | i | 25* | 1.66 | i
CCN(C(=O)CSc1nc2cc(Cl)ccc2c(=O)n1CC(C)C)C1CCS(=O)(=O)C1 (configuration not stated) | -10.6* | i | i | 0.79 | i
N#CC1=C(S)N(c2ccc(F)cc2)C2(CCCCC2)NC1=O | i | i | i | 1.64 | i
O=C1C=CC(=O)c2c(O)c(N3CCN(CCOCCO)CC3)c(Br)c(O)c21 | -11.2* | i | · | · | ·
COCCCNCCCCOc1ccccc1-c1ccccc1 | i | i | i | -4.55* | i
CCCC(=O)OCCNc1cc(Sc2nccn2C)c2nonc2c1[N+](=O)[O-] | i | i | i | -6.26* | i
CCC(=O)Nc1ccc(C(=O)NNC(=O)C2CCCCC2)cc1 | i | i | i | -0.1 | i
NNC(=O)c1sccc1OCc1ccc(Cl)cc1Cl | i | i | 25* | -1.83 | i
Cc1cccc(N(C(=O)c2ccco2)C(C(=O)NC2CCCC2)c2ccco2)c1C (configuration not stated) | i | i | · | 1.32 | i
O=C(NCCc1cccc(Cl)c1)c1ccc(OC2CCN(Cc3ccccn3)CC2)cc1 | i | i | · | -5.4* | i
CCOC(=O)c1sc(NC(=O)CSc2n[nH]c(-c3ccccc3)n2)c(C#N)c1C | i | i | 100* | 0.22 | i
CN(C)c1ccc(/C=C/c2cccc[n+]2[O-])cc1 | i | i | i | -2.04 | i
CC1(C)CC(=O)C2=C(C1)OC(N)=C(C#N)C2c1cc2c(cc1[N+](=O)[O-])OCO2 (configuration not stated) | i | -4.97* | i | -11 | i
COCc1c(C(=O)N/N=C/c2ccc(C)o2)nnn1-c1nonc1N | i | i | i | -0.85 | i
